# Experimental data from article PMC5540273 (PLoS ONE, 2017).
# Tests used:
# Conditions in all cases: concentration: 1 μM, replicates: in singlicate; n = 1
# MAPKAPK5 = test system: MAPKAPK5
# MARK1 = test system: MARK1
# MARK2 = test system: MARK2
# MARK3 = test system: MARK3
# MARK4 = test system: MARK4
# MAST1 = test system: MAST1
# MEK1 = test system: T1, MEK1
# T1 construct: gene MAP2K1
# MEK2 = test system: T2, MEK2
# T2 construct: gene MAP2K2
# MEK3 = test system: T3, MEK3
# T3 construct: gene MAP2K3
# MEK4 = test system: T4, MEK4
# T4 construct: gene MAP2K4
# MEK5 = test system: T5, MEK5
# T5 construct: gene MAP2K5
# MEK6 = test system: T6, MEK6
# T6 construct: gene MAP2K6
# MELK = test system: MELK
# MERTK = test system: MERTK
# MET = test system: MET
# MINK = test system: T7, MINK
# T7 construct: gene MINK1
# MKK7 = test system: MKK7
# MKNK1 = test system: MKNK1
# MKNK2 = test system: MKNK2
# MLCK = test system: T8, MLCK
# T8 construct: gene MYLK3
# 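Note: KINOMEscan kinase panel screen.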
SMILES,%Inh (MAPKAPK5) [%],%Inh (MARK1) [%],%Inh (MARK2) [%],%Inh (MARK3) [%],%Inh (MARK4) [%],%Inh (MAST1) [%],%Inh (MEK1) [%],%Inh (MEK2) [%],%Inh (MEK3) [%],%Inh (MEK4) [%],%Inh (MEK5) [%],%Inh (MEK6) [%],%Inh (MELK) [%],%Inh (MERTK) [%],%Inh (MET) [%],%Inh (MINK) [%],%Inh (MKK7) [%],%Inh (MKNK1) [%],%Inh (MKNK2) [%],%Inh (MLCK) [%]
COc1cc(Nc2ncc3c(C)nc(-c4cc5ccccc5[nH]4)n3n2)cc(OC)c1OC [GW869516],0,16,11,3,22,13,0,0,0,0,78,0,49,56,0,1,0,0,0,36
COc1cc(Nc2nccc(-c3c(-c4cccc(NC(=O)c5c(F)cccc5F)c4)nn4ncccc34)n2)cc(OC)c1OC [GSK327238],0,53,18,30,56,0,98.5,98.4,12,46,99.9,51,31,90.2,79,44,0,5,5,47
Cl.Cl.NCC(NC(=O)c1cc(-c2ccccc2)c(-c2ccnc3[nH]ccc23)s1)c1ccccc1 (stereo not shown) [GSK1321561],0,0,0,11,3,0,5,0,51,42,19,6,37,44,3,90.7,17,20,19,40
O=C(Nc1cccc(-c2nn3ncccc3c2-c2ccnc(Nc3ccccc3)n2)c1)c1c(F)cccc1F [GSK198271],0,0,0,0,0,0,70,77,3,39,99.9,59,0,79,43,23,27,11,7,8
O=C(NC1CCN(c2ccnc(Nc3ccc(F)cc3)n2)C1)c1cc2ccccc2s1 (stereo not shown) [GSK1379716],0,0,0,0,10,0,0,4,0,20,8,1,0,38,0,0,0,3,7,8
Nc1n[nH]c2cnc(-c3ccccc3)cc12 [SB-642124],0,0,0,0,0,14,0,0,0,37,52,0,28,43,0,53,0,13,8,1
Fc1ccc(-c2ncn(C3CCNCC3)c2-c2ccnc(Oc3ccc(-c4ccccc4)cc3)n2)cc1 [SB-245391],0,25,23,23,25,36,15,19,18,15,17,29,27,0,50,30,11,0,10,0
Cl.NC(=O)c1cccc(Nc2nccc(Nc3ccc(Oc4c(Cl)cccc4Cl)c(Cl)c3)n2)c1 [GW659009],0,0,0,7,0,0,0,0,0,30,97.5,0,0,0,0,90.2,17,0,1,0
COc1cccc(NC(=O)NC2CCN(c3ccnc(Nc4cc(OC)c(OC)c(OC)c4)n3)C2)c1 (stereo not shown) [GSK1379763],0,0,0,0,0,0,0,9,8,12,99.9,0,0,15,0,0,0,36,65,0
CN(c1ccc(NC(=O)Nc2cc(C(F)(F)F)ccc2F)cc1)c1ccnc(Nc2ccc(S(N)(=O)=O)cc2)n1 [GW809893],0,7,22,2,1,18,0,19,51,67,98.8,100,12,98.2,88,76,2,50,98.9,28
CN(C)Cc1ccc(-c2ccc3c(Nc4ccc(Oc5ccccn5)cc4)ccnc3c2)o1 [GW567148],0,2,0,0,13,11,94.7,96.8,0,26,100,0,0,38,12,36,0,0,38,0
COc1cccc(C(=O)Nc2cccc(Oc3ccc4nc(NC(=O)C5CC5)cn4n3)c2)c1,0,17,0,0,10,0,28,43,15,0,98.2,0,35,57,20,63,0,4,0,0
Cl.Cl.NCC(NCc1ccc(-c2ccnc3[nH]ccc23)s1)c1ccccc1 (stereo not shown) [GSK1321565],0,0,0,0,0,11,0,0,49,18,43,4,64,74,0,51,0,2,65,6
Cc1ccc(S(=O)(=O)Nc2ccc(Nc3nccc(Nc4cccc5[nH]ncc45)n3)cc2)cc1 [GSK581271],0,0,0,0,7,7,0,0,0,10,69,0,0,9,0,0,0,0,1,0
CC(C)(C)c1ccc2nccc(Nc3cccc(O)c3)c2c1 [GW856795],0,9,2,27,21,22,46,44,49,0,52,0,1,0,0,0,31,47,23,0
Cc1ccc(C(=O)N2CC[C@@H](O)C2)cc1-n1c(C)cc(OCc2ccc(F)cc2F)c(Br)c1=O,0,0,0,0,0,0,0,36,0,0,0,0,0,0,0,0,0,0,0,0
CC(=O)Nc1nc2cnc(Nc3cc(NC(=O)c4cccc(C5(C#N)CC5)c4Cl)ccc3C)nc2s1,0,1,19,0,10,23,0,0,0,5,12,25,0,17,8,0,10,16,0,0
Cn1cc(-c2ccc3c(c2)CCN3C(=O)Cc2cccc(F)c2)c2c(N)ncnc21 [GSK2603358],0,69,0,0,34,5,15,0,0,26,99.9,0,9,49,61,0,32,2,21,16
c1ccc(-c2cnc3nccnn23)cc1 [AH20685],0,0,0,0,0,0,0,0,0,2,0,0,0,0,0,0,0,2,11,9
Clc1ccc(-c2nn3ncccc3c2-c2ccnc(Nc3ccc4c(c3)OCCO4)n2)cc1 [GW829116],0,0,0,20,0,0,6,27,14,1,33,20,0,0,0,23,0,0,0,0
